# From PubChem BioAssay
# PI5P4Ka inh: qHTS for Inhibitors of phosphatidylinositol 5-phosphate 4-kinase (PI5P4K). PI5P4Kalpha enzyme, ADP-Glo luminescence, 60 min; active compounds read low. max response, %. hit rate 1.2% among 330,000. AID 652105, 2013; active = max response of -50% or lower; inconclusive = between -30% and -50%; inactive = -30% or higher; also: value at the top dose of about 77 µM; % is scaled to controls: 0 for no effect and ±100 for the full control effect
#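 Quantitative HTS of the MLSMR library against PI5P4Kalpha with substrate. ATP added last at 5 microM final; room temperature, 60 minutes. Remaining ATP depleted, ADP converted and read as luminescence.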
# JMJD2A Tudor inh: qHTS Assay for Inhibitors of JMJD2A-Tudor Domain; Potency, µM (titrated, usually from 114 µM), without a hit: top-dose activity change, negative = inhibition, usual class: inhibitors; AlphaScreen JMJD2A-Tudor / H3K4me3 peptide binding; AID 504339, 2011; hit rate 4.4% among 390,000; Lysine-specific demethylase 4A (Homo sapiens), O75164; also: potency is read from the fitted curve at half-maximal effect; % is scaled to controls: 0 for no effect and ±100 for the full control effect; nearly all actives have a fitted effect of over 50% in size
# Target sequence (O75164 whole entry, looked up, the tested form may be a part): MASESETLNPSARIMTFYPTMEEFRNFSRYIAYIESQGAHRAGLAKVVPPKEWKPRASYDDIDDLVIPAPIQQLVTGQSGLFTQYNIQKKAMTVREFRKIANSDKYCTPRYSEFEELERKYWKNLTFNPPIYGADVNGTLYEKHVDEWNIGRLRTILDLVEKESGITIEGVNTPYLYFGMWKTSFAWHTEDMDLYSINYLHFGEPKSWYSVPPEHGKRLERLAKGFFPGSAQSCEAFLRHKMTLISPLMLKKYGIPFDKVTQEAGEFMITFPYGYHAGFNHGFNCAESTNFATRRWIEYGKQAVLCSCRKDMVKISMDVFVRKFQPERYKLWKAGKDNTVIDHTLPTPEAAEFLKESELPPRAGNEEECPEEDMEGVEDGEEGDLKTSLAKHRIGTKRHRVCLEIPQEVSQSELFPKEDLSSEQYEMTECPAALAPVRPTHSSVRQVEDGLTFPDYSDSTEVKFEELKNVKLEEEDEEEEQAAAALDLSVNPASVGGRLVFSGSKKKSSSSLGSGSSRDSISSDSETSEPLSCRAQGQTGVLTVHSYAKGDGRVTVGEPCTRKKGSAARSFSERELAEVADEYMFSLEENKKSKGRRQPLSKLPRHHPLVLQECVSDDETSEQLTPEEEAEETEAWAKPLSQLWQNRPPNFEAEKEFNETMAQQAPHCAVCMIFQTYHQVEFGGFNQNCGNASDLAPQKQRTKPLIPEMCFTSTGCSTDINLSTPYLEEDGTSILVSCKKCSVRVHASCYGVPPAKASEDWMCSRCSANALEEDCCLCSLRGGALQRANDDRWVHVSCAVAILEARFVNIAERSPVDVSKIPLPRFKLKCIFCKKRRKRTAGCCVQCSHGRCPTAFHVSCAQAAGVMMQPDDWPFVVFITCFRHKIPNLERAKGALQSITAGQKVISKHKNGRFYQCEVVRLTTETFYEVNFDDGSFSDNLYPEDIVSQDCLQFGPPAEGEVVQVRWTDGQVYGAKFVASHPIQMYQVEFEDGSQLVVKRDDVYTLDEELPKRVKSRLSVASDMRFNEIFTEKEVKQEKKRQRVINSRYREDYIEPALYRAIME
# PLK1 PBD inh: qHTS for Inhibitors of PLK1-PDB (polo-like kinase 1 - polo-box domain): Primary Screen | Serine/threonine-protein kinase PLK1 (Homo sapiens), P53350 | Plk1 PBD binding of FITC phosphopeptide, fluorescence polarization | Potency, µM, inactives show max response, negative = inhibition, most hits filed as inhibitors | hit rate 2.8% among 360,000 | AID 720504, 2013; also: potency is read from the fitted curve at half-maximal effect; series mostly up to about 57 µM; % is scaled to controls: 0 for no effect and ±100 for the full control effect; nearly all actives have a fitted effect of over 65% in size
# BAZ2B inh: qHTS Assay for Inhibitors of BAZ2B; AlphaScreen BAZ2B-H3K14Ac peptide displacement; Potency, µM (series often up to 114 µM), inactives show at the highest dose activity change, negative = inhibition, hits mostly inhibitors; hit rate 4.4% among 360,000; also: potency is read from the fitted curve at half-maximal effect; % is scaled to controls: 0 for no effect and ±100 for the full control effect; nearly all actives have a fitted effect of over 60% in size
#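 AlphaScreen displacement of biotin-H3(5-23)K14Ac peptide (50 nM final) from BAZ2B (50 nM final) in PBS pH 7.4, 0.01% Tween-20; complex preformed 30 min RT, then compounds (top 110 uM) 30 min RT, beads 20 min dark.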
# HP1b binding inh: HTS for Inhibitors of HP1-beta Chromodomain Interactions with Methylated Histone Tails; hit rate 0.56% among 390,000; AlphaScreen HP1-beta / biotin-H3K9me3 peptide binding; Potency, µM (doses to about 114 µM), for the others: top-dose activity change, negative = inhibition, most hits filed as inhibitors; also: potency is read from the fitted curve at half-maximal effect; nearly all actives have a fitted effect of over 70% in size
#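 HP1-beta protein (50 nM final) preincubated 30 min at room temperature with biotinylated H3(1-18)K9me3 peptide (50 nM) in PBS pH 7.4, 0.01% Tween-20, then compound added for 30 min. AlphaScreen streptavidin donor/nickel chelate acceptor beads (10 ug/mL final), 30 min dark, luminescence read.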
# GCN5L2 inh: qHTS Assay for Inhibitors of GCN5L2; hit rate 0.21% among 390,000; GCN5L2 HAT assay, ThioGlo1 CoA-SH fluorescence; Potency, µM (doses to about 58.9 µM), without a hit: at the top dose activity change, negative = inhibition, usual class: inhibitors; also: potency is read from the fitted curve at half-maximal effect; % is scaled to controls: 0 for no effect and ±100 for the full control effect
#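 Compounds, pin-transferred from DMSO stocks, meet 20nM GCN5L2 for 15 min before the reaction begins with H3(1-25) peptide (75uM) and acetyl-CoA (70uM). Thiol-reactive ThioGlo1 reports CoA release over 20 min at room temperature.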
# * marks the source's active call; other numbers are inactive results; u = inconclusive; x = not tested or not shown; [ ] = remark or other dose. Only some compounds are listed: those with a hit (about 7% of all), similar ones and a draw of the others. Unless noted, calls follow the shape of the dose curve; as a rule, active = well fitted curve in the direction sought with a large enough effect; inconclusive = small, poorly fitted or top-dose-only effect, or another doubt; inactive = no such curve, though single readings can be large; an effect the other way counts as inactive or inconclusive.
SMILES,PI5P4Ka inh,JMJD2A Tudor inh,PLK1 PBD inh,BAZ2B inh,HP1b binding inh,GCN5L2 inh
CC(C)C(NS(=O)(=O)c1ccc2c(c1)oc(=O)n2C)C(=O)NCCc1ccccc1 (configuration not stated),x,-10%,x,-10%,40%,-2%
O=C(CN1CCN(c2ncccn2)CC1)NCCC1=CCCCC1,x,3.2µM*,2%,50µM*,u,u
CCCCCOc1ccc(C(=O)CCC(=O)NC(C)c2ccc(S(N)(=O)=O)cc2)cc1 (configuration not stated),1,-21%,4%,x,7%,-1%
Cc1cc(Cl)c(OCCCN2CCCCC2)c(Br)c1,-6,28µM*,-3%,50µM*,u,-3%
O=C(NCc1ccc2c(c1)OCO2)c1ccccn1,-2,-1%,1%,-6%,21%,0%
Cc1ccc2[nH]c3nc(NN)nnc3c2c1,-29,50µM*,-12%,3.5µM*,38%,-20%
Cc1ccc(S(=O)(=O)N2CCCC2CNC(=O)c2ccc3c(c2)OCO3)cc1 (configuration not stated),-1,-16%,0%,6%,-18%,1%
COc1ccc(Cn2c(=O)c3cccnc3n(Cc3cccc(OC)c3)c2=O)cc1,x,3%,x,-7%,67%,-7%
N=C1/C(=C/c2ccc(Br)o2)C(=O)N=C2SC(CC(=O)N3CCCC3)=NN12,u,u,u,50µM*,10%,u
O=C(NCc1ccc(F)cc1)c1cc(-c2ccccn2)nc2ccc(S(=O)(=O)N3CCOCC3)cc12,-12,x,-6%,x,x,x
O=C(/C=C/c1ccccc1O)c1ccccc1,-4,-15%,-24%,x,-14%[57 µM],x
CCC(=O)N1CCc2cc(CNC(=O)Nc3ccc(OC)cc3OC)ccc21,x,-18%,x,-8%,1%[57 µM],-8%
CCn1c(=O)c2sccc2n2c(CCC(=O)Nc3ccc(C(C)C)cc3)nnc12,x,-21%,x,3%,16%,-3%
CCOc1ccccc1NC(=O)C(Cc1ccccc1)NS(=O)(=O)c1ccc2c(c1)oc(=O)n2C (configuration not stated),x,-12%,x,-4%,16%,-4%
CCN1C(=O)[C@H]2[C@@H](c3ccc(C)cc3)N3C(=O)N(c4ccc(OC)cc4)C(=O)[C@@]3(C)[C@H]2C1=O,5,-30%,21µM*,-2%,23%,1%
CCCC(CCC)=NNc1ccc(S(=O)(=O)Nc2ccccc2OC)cc1[N+](=O)[O-],17,14µM*,-5%,10µM*,28µM*,-11%
O=S(=O)(Cc1ccccc1)N1CCN(Cc2ccc(Br)cc2)CC1,-7,3.5µM*,2%,-12%,u,-16%
COc1ccc(NC(=O)C2Cc3c(-c4cccc(F)c4)ccnc3O2)cn1 (configuration not stated),-3,x,2%,x,x,x
CCOc1ccc(NC(=O)CN(C)C(=O)c2ccc(N3CCOCC3)c([N+](=O)[O-])c2)cc1OCC,4,-14%,7%,-24%,14%,-26%
Cc1ccc(S(=O)(=O)Nc2c(C(=O)O)[nH]c3ccccc23)c(C)c1,-12,56µM*,27µM*,u,u,-1%
NC(=S)N/N=C1\CC(c2ccc3c(c2)OCCO3)Oc2ccc(F)cc21 (configuration not stated),-1,-17%,-3%,-19%,-4%,-3%
COC(=O)CCC(=O)N1CN2CN(C(=O)CCC(=O)OC)CC([N+](=O)[O-])(C2)C1,8,-11%,0%,-8%,31%,2%
CCCC(=O)NC(c1ccc(C(C)C)cc1)c1ccc2cccnc2c1O (configuration not stated),-3,-20%,-12%,-23%,53%,0%
CC(=O)NCC(=O)OCC(=O)c1ccc(C)c(C)c1,x,-22%,-7%,-15%,21%,-9%
Oc1ccc(N2CCN(c3ncnc4sc(-c5ccccc5)cc34)CC2)cc1,-18,16µM*,-9%,40µM*,u,2%
SMILES,PI5P4Ka inh,JMJD2A Tudor inh,PLK1 PBD inh,BAZ2B inh,HP1b binding inh,GCN5L2 inh
S=c1[nH]c2ccccc2s1,x,x,x,x,x,20µM*
COc1cc(NC(C)C(=O)N2CC(C)OC(C)C2)cc(OC)c1 (configuration not stated),-7,3.2µM*,5%,40µM*,16µM*,-12%
COc1ccc(C2CC(=O)c3cc(-c4nc(-c5cccc(Cl)c5)cs4)c(=O)[nH]c3C2)cc1 (configuration not stated),x,-1%,x,1%,53%,-4%
Cc1cccc(-n2c(-c3csc4ccccc34)n[nH]c2=S)c1,-13,u,-13%,u,u,-2%
N#Cc1c(Cl)nc(-c2ccncc2)nc1-c1ccccc1,-15,u,1%,79µM*,50%,-5%
N#CCc1ccc(OC(=O)c2cnccc2C(F)(F)F)cc1,5,-8%,1%,-6%,44%,-1%
O=[N+]([O-])c1ccccc1NC1CCN(Cc2ccccc2)CC1,-2,u,0%,40µM*,u,-3%
COc1ccccc1CC(=O)Nc1ccc2nc(Nc3cccc(C(F)(F)F)c3)cc(C)c2c1,x,-3%,x,6%,39%,-14%
Cc1ccc(NC(=S)Nc2ccc3[nH]c(=O)[nH]c3c2)cc1,-18,-7%[11.4 µM],19µM*,-21%,-15%,-2%
Cc1nc2ccc(NC(=O)c3ccccc3)cc2s1,2,-24%,21µM*,-17%,6%,-9%
Cc1ccc(-c2nc3c(C)cccn3c2Nc2ccccc2C)s1,x,45µM*,x,16µM*,u,-15%
CCc1cccc(C)c1NC(=O)CCS(=O)(=O)c1ccc2c(c1)oc(=O)n2C,x,79µM*,x,3%[57.1 µM],u,6%
Cc1ccc(OC(=O)c2ccc3nc(C)sc3c2)cc1,-19,2%,19µM*,3%,17%,0%
Cc1ccc(-c2nc3cnccn3c2Nc2ccc3c(c2)OCCO3)o1,-6,u,-6%,u,-27%,-8%
Nc1c2c(nc3ccccc13)N(C1CCCCC1)CC2,-3,7.1µM*,u,u,-18%,-4%
CN(C)S(=O)(=O)c1cccc(NC(=O)COC(=O)/C=C/c2ccc3c(c2)OCO3)c1,3,-13%,0%,-21%,23%,-18%
COc1ccccc1C1CCN(C(=O)c2ccco2)CC1,-7,5%,3%,-17%,17%,0%
